Among the data in PubChem BioAssay (EPA / NIEHS) are outcome and AC50 values, retold here.

Records with an inconclusive call do not appear. Active and inactive are the calls of the source. Rule for the calls, unless noted: active = hit-call score of the fitted dose curve at least 0.9, where 1 is the maximum; inactive = score below 0.9.

Assay [1] can be described thus: ATG_NFI_CIS: Attagene CIS-FACTORIAL HepG2 Assay for human Nuclear Factor I (NFI) (AID 2282989). To be noted: HepG2 cis-regulatory reporter, NFI response element transcription; actives raise or lower the signal. The method in brief: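 Reporter transcription driven by endogenous transcription factors in HepG2 cells; 24 h treatment. Quantitation by labelled RT-PCR fragments on capillary electrophoresis, gain- or loss-of-signal relative to DMSO.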

Assay [2] has as its target Myc proto-oncogene protein (Homo sapiens) (UniProt P01106). As to the kind of experiment: ATG_Myc_CIS: Attagene CIS-FACTORIAL HepG2 Assay for human Myelocytomatosis (Myc) Proto-Oncogene Transcription Factor (AID 2282990). To be noted: HepG2, Attagene cis-reporter transcription factor activity; actives raise or lower the signal. The method in brief:
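HepG2 cells transiently transfected with multiple cis-promoter-driven reporter transcription units, so endogenous TF activity is read. After 24 h compound exposure, reporter mRNA was quantified by RT-PCR, 6-FAM labelling, HpaI digestion and capillary electrophoresis; bidirectional fit versus DMSO.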

Assay [3] in a line: ATG_NF_kB_CIS: Attagene CIS-FACTORIAL HepG2 Assay for human Nuclear Factor Kappa B (NF-kB) (AID 2282991). The conditions noted are these: HepG2 Attagene cis-factorial NF-kB reporter mRNA; actives raise or lower the signal. Put shortly:
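Read-out: reporter transcript levels quantified by RT-PCR plus capillary electrophoresis of 6-FAM-labelled, HpaI-cut fragments. Transfected HepG2 cells, 24 h compound exposure, endogenous NF-kB-driven cis element; gain or loss scored versus DMSO.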

The nature of assay [4]: ATG_NRF2_ARE_CIS: Attagene CIS-FACTORIAL HepG2 Assay for human Nuclear Factor Erythroid 2 Related Factor 2 (NFR2) response to Antioxidant Response Elements (ARE) (AID 2282992).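 For AC50: reporter mRNA level measured by RT-PCR and capillary electrophoresis fluorescence.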 The conditions noted are these: HepG2 Attagene ARE/NRF2 reporter, transcription factor activity; actives raise or lower the signal. Put shortly: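 Fluorescence intensity of reporter-specific cDNA fragments, separated by capillary electrophoresis, reflects mRNA induction in transfected HepG2 cells at 24 h. Activity is fitted bidirectionally, DMSO serving as baseline.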

Assay [5] can be described thus: ATG_Oct_MLP_CIS: Attagene CIS-FACTORIAL HepG2 Assay for human Octamer-Binding Transcription Factor (Oct) (AID 2282993). The conditions noted are these: HepG2 Attagene cis-factorial Oct reporter, mRNA; actives raise or lower the signal. The method in brief: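 Transfected HepG2 cells, 24 h treatment. Reporter mRNA quantified by RT-PCR–capillary electrophoresis; bidirectional fitting against DMSO.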

Assay [6] concerns the target Cellular tumor antigen p53 (Homo sapiens) (UniProt P04637). As to the kind of experiment: ATG_p53_CIS: Attagene CIS-FACTORIAL HepG2 Assay for human p53 Transcription Factor (AID 2282994). To be noted: HepG2 p53 cis-element reporter, Attagene mRNA; actives raise or lower the signal. Put shortly: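 Transiently transfected HepG2 (multiple cis reporter transcription units); exposure 24 h; reporter RNA via RT-PCR, 6-FAM extension, 2 h HpaI digest at 37 C, CE detection; DMSO baseline.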

A short description of assay [7]: BSK_3C_TissueFactor: BioMAP Diversity Plus: 3C Assay for Tissue Factor Biomarker Activity (AID 2282997). To be noted: BioMAP 3C HUVEC, tissue factor biomarker readout; actives raise or lower the signal. The method in brief:
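After a 24 h chemical exposure of primary human umbilical vein endothelial cells, Tissue Factor levels were quantified by ELISA.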

The nature of assay [8]: BSK_3C_uPAR: BioMAP Diversity Plus: 3C Assay for Urokinase-type plasminogen activator receptor (uPAR) Biomarker Activity (AID 2282998). The conditions noted are these: BioMAP 3C HUVEC, uPAR biomarker ELISA; actives raise or lower the signal. Put shortly:
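Readout: ELISA for surface uPAR. System: human umbilical vein endothelial primary cells, 24 h after chemical exposure. Analysis: bidirectional fit, DMSO baseline.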

A short description of assay [9]: BSK_3C_VCAM1: BioMAP Diversity Plus: 3C Assay for Vascular cell adhesion molecule 1 (VCAM1) Biomarker Activity (AID 2282999). To be noted: BioMAP 3C HUVEC, VCAM1 ELISA, cytokine-stimulated; actives raise or lower the signal. Put shortly: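 Vascular primary endothelium (human umbilical vein) was exposed to chemicals and assayed 24 h later. VCAM-1 levels came from ELISA, with DMSO serving as baseline for bidirectional fitting.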

A short description of assay [10]: BSK_4H_Eotaxin3: BioMAP Diversity Plus: 4H Assay for Eotaxin 3 Biomarker Activity (AID 2283000).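 For outcome: CCL26 protein level quantified by ELISA in parallel with SRB cytotoxicity check.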 To be noted: primary human endothelial cells (HUVEC); actives raise or lower the signal. Put shortly: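 Chemicals were added to human umbilical vein endothelium cultures, and Eotaxin-3 was quantified by ELISA at 24 h. Values were derived by bidirectional fitting with DMSO serving as negative control and activity baseline.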

Assay [11] has as its target human Peroxisome Proliferator-activated Receptor alpha (PPARa), PPARA (gene 5465) (UniProt Q07869). As to the kind of experiment: ATG_PPARa_TRANS: Attagene TRANS-FACTORIAL HepG2 Assay for human Peroxisome Proliferator-activated Receptor alpha (PPARa) (AID 2283001; active = hit-call score of the fitted dose curve at least 0.9, where 1 is the maximum;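 for AC50: potency for gain of reporter signal over DMSO so agonist or activator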). The method in brief: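 Cells (HepG2) are transfected with multiple reporter transcription units, exposed to chemical for 24 h, then total RNA is reverse-transcribed and amplified. Labelled products are quantified by capillary electrophoresis; induction is referenced to DMSO.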

Read-out in assay [12]: Intercellular Adhesion Molecule 1 (ICAM1), ICAM1 (gene 3383)
As to the kind of experiment: BSK_3C_ICAM1: BioMAP Diversity Plus: 3C Assay for Intercellular Adhesion Molecule 1 (ICAM1) Biomarker Activity (AID 2283003). The conditions noted are these: primary human endothelial cells (HUVEC); actives raise or lower the signal. Put shortly: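 ELISA readout of ICAM1 in human umbilical vein endothelial cells in the 3C system, taken 24 h post-dose. Gain or loss of signal versus DMSO was fitted in both directions, with SRB total-protein staining run in parallel.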

Assay [13] can be described thus: BSK_3C_Proliferation: Cell Proliferation Assessment in the BioMAP Diversity Plus: 3C Assay (AID 2283006).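 For AC50: potency may reflect either rise or fall in cell number versus DMSO.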 To be noted: primary human endothelial cells (HUVEC). Put shortly:
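Proliferation as total protein: sulforhodamine B (0.1%) stain of TCA-fixed subconfluent human umbilical vein endothelial cells, absorbance 560 nm, 48 h after dosing. Activity fitted in both directions against DMSO baseline.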

Assay [14] has as its target human Retinoic Acid Receptor gamma (RARg), RARG (gene 5916) (UniProt P13631). As to the kind of experiment: ATG_RARg_TRANS: Attagene TRANS-FACTORIAL HepG2 Assay for human Retinoic Acid Receptor gamma (RARg) (AID 2283009; active = hit-call score of the fitted dose curve at least 0.9, where 1 is the maximum). Put shortly:
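Transactivation of exogenous RARg-Gal4 fusion measured as reporter transcript induction after 24 h in transfected HepG2 cells. RNA reverse-transcribed, amplified, fluorescently labeled and resolved by capillary electrophoresis; increase relative to DMSO.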

The target in assay [15] is human RAR-related Orphan Receptor beta (RORb), RORB (gene 6096) (UniProt Q92753). As to the kind of experiment: ATG_RORb_TRANS: Attagene TRANS-FACTORIAL HepG2 Assay for human RAR-related Orphan Receptor beta (RORb) (AID 2283010; active = hit-call score of the fitted dose curve at least 0.9, where 1 is the maximum). Put shortly: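 Read-out is reporter mRNA induction, quantified by RT-PCR with fluorescent capillary electrophoresis, 24 h post-dose in transiently transfected HepG2 expressing exogenous NR-Gal4 chimera. Activity fitted upward versus DMSO.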
human RAR-related Orphan Receptor beta (RORb), RORB (gene 6096), sequence (Q92753 whole entry, looked up, the tested form may be a part): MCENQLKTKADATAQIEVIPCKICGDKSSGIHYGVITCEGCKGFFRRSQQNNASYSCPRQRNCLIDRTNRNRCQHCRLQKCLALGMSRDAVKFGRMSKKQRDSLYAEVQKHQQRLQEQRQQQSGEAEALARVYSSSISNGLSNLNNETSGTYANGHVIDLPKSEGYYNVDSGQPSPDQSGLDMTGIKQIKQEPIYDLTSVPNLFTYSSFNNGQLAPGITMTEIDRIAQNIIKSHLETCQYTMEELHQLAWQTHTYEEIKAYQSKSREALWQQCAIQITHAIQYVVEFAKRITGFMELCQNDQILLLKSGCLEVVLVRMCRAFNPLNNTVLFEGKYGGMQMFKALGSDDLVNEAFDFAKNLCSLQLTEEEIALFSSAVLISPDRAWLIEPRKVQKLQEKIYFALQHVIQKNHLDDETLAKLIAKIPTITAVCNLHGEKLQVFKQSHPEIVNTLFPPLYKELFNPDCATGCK

Assay [16] deals with human Peroxisome Proliferator-activated Receptor delta (PPARd), PPARD (gene 5467) (UniProt Q03181). As to the kind of experiment: ATG_PPARd_TRANS: Attagene TRANS-FACTORIAL HepG2 Assay for human Peroxisome Proliferator-activated Receptor delta (PPARd) (AID 2283002; active = hit-call score of the fitted dose curve at least 0.9, where 1 is the maximum). The method in brief: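 HepG2 cells transiently transfected with multiplexed GAL4-UAS reporter units and exogenous chimeric NR-Gal4 proteins; 24 h compound exposure. Reporter mRNA measured by RT-PCR, 6-FAM labelling, HpaI digestion and capillary electrophoresis; gain of signal versus DMSO.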
human Peroxisome Proliferator-activated Receptor delta (PPARd), PPARD (gene 5467), sequence (Q03181 whole entry, looked up, the tested form may be a part): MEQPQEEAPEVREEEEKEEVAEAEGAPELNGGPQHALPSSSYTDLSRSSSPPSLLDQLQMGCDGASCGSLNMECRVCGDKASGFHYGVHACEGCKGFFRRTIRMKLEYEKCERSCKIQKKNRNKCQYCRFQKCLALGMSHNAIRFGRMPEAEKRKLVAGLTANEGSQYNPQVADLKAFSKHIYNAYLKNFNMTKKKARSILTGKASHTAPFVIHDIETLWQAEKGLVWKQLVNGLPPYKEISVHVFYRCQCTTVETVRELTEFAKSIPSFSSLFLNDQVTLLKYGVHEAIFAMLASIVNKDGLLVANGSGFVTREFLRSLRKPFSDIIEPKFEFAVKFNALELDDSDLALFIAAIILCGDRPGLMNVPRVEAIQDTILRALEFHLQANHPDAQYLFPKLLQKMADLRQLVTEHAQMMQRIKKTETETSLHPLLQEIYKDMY

Assay [17] deals with Peroxisome proliferator-activated receptor gamma (Homo sapiens) (UniProt P37231). As to the kind of experiment: ATG_PPARg_TRANS: Attagene TRANS-FACTORIAL HepG2 Assay for human Peroxisome Proliferator-activated Receptor-gamma (PPARg) (AID 2283007; active = hit-call score of the fitted dose curve at least 0.9, where 1 is the maximum). Put shortly:
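Read-out: reporter mRNA induction, detected by fluorescence after RT-PCR and capillary electrophoresis. Transiently transfected human HepG2 liver cells carrying a chimeric NR-Gal4 construct were dosed for 24 h; activity was fitted upward relative to DMSO.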

Assay [18] addresses Nuclear receptor subfamily 1 group I member 2 (Homo sapiens) (UniProt O75469). As to the kind of experiment: ATG_PXR_TRANS: Attagene TRANS-FACTORIAL HepG2 Assay for human Pregnane X Receptor (PXR) (AID 2283008; active = hit-call score of the fitted dose curve at least 0.9, where 1 is the maximum). The method in brief:
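Transient HepG2 transfectants carrying multiplexed reporter transcription units; PXR activity read through a Gal4 chimera. 24 h exposure. RT-PCR/CE fluorescence; upward curve fit referenced to DMSO.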

The target of assay [19] is Retinoic acid receptor alpha (Homo sapiens) (UniProt P10276). As to the kind of experiment: ATG_RARa_TRANS: Attagene TRANS-FACTORIAL HepG2 Assay for human Retinoic Acid Receptor alpha (RARa) (AID 2283005; active = hit-call score of the fitted dose curve at least 0.9, where 1 is the maximum). The method in brief:
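HepG2 cells transiently transfected with multiple reporter units expressing chimeric RARα-GAL4 fusion, with GAL4-UAS-driven reporters. After 24 h compound exposure, reporter mRNA induction quantified by RT-PCR and capillary electrophoresis with fluorescent labeling; gain-of-signal fitted relative to DMSO control.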

human Peroxisome Proliferator-activated Receptor alpha (PPARa), PPARA (gene 5465), sequence (Q07869 whole entry, looked up): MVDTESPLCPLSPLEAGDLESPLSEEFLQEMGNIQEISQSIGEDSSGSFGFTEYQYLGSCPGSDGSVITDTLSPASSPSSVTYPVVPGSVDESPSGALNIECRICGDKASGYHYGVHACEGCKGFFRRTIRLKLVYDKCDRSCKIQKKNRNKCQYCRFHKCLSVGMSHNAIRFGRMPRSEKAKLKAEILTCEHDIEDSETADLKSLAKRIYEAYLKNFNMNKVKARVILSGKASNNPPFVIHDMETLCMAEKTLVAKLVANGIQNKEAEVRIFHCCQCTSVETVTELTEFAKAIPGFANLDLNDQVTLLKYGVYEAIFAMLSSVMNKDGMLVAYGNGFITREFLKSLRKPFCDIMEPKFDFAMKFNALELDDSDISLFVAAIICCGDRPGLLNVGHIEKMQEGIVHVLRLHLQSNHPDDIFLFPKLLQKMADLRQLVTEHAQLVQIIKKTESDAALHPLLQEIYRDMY
Peroxisome proliferator-activated receptor gamma (Homo sapiens), sequence (P37231 whole entry, looked up, the tested form may be a part): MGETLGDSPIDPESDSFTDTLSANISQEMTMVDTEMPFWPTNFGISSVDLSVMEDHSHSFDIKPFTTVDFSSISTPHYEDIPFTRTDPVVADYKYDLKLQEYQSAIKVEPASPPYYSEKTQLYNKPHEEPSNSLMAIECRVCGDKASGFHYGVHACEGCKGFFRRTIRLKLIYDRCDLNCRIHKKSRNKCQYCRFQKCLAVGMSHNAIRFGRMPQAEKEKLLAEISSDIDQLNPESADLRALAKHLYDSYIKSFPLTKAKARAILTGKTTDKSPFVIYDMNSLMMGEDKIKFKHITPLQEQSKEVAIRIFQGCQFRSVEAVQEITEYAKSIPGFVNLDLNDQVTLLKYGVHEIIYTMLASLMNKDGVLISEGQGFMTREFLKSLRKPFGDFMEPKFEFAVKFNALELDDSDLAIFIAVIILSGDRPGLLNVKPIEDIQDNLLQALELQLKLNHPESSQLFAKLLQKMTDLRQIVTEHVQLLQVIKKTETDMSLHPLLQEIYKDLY
Nuclear receptor subfamily 1 group I member 2 (Homo sapiens), sequence (O75469 whole entry, looked up, the tested form may be a part): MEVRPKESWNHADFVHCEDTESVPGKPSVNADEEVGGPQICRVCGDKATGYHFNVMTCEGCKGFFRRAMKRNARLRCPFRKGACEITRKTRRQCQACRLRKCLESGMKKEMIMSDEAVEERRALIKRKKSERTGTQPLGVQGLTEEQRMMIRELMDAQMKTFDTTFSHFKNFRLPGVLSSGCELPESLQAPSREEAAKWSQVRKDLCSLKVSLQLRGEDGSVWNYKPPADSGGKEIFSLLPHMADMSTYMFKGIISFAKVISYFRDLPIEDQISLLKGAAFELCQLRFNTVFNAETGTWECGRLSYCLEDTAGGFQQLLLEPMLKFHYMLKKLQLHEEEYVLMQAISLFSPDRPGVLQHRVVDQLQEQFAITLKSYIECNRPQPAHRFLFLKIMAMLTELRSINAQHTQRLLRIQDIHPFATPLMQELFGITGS
Myc proto-oncogene protein (Homo sapiens), sequence (P01106 whole entry, looked up): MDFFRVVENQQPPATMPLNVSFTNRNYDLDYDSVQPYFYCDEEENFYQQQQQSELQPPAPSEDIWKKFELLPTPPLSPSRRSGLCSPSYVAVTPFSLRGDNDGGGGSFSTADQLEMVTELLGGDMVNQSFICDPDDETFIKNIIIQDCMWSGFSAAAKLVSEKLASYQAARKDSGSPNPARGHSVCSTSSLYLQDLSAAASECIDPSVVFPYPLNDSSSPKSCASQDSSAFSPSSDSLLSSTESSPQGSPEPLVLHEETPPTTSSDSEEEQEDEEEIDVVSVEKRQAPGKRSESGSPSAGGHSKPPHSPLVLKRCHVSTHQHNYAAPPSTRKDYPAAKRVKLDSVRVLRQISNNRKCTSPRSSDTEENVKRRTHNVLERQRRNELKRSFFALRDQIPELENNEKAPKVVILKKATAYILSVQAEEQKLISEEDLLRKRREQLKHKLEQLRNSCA
Cellular tumor antigen p53 (Homo sapiens), sequence (P04637 whole entry, looked up): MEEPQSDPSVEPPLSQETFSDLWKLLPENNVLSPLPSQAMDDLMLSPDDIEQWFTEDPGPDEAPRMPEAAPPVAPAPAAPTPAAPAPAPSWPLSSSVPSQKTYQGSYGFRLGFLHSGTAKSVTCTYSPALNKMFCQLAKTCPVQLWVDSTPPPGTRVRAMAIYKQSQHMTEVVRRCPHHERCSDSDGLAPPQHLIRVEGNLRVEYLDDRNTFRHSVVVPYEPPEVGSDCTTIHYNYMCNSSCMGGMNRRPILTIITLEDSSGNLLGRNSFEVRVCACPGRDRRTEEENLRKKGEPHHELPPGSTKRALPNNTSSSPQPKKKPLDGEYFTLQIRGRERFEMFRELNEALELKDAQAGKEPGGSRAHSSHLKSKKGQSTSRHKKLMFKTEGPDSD
human Retinoic Acid Receptor gamma (RARg), RARG (gene 5916), sequence (P13631 whole entry, looked up, the tested form may be a part): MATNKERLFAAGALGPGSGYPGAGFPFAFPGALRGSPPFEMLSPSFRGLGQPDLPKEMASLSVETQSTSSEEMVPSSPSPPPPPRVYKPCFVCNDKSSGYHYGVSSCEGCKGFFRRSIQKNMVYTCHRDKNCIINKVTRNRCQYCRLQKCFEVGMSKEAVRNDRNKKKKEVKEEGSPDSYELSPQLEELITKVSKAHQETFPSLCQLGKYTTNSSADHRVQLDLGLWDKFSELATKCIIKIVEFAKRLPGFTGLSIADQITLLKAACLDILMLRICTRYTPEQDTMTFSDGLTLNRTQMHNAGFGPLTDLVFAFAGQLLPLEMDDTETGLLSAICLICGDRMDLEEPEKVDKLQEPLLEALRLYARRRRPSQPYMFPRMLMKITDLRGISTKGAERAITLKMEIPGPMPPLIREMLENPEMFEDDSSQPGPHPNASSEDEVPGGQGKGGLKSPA
Retinoic acid receptor alpha (Homo sapiens), sequence (P10276 whole entry, looked up, the tested form may be a part): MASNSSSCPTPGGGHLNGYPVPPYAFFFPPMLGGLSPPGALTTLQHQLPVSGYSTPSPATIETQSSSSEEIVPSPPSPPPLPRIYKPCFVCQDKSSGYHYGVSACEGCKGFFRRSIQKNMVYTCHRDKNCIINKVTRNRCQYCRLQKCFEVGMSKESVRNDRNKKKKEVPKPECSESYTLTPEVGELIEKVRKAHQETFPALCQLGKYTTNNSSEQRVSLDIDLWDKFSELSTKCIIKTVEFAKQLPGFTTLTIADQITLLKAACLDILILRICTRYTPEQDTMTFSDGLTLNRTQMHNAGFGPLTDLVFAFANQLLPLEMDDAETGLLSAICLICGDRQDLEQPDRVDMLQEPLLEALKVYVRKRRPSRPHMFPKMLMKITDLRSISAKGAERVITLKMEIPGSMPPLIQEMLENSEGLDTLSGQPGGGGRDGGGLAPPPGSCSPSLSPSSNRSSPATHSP

On to `OCCCCO`, for which the call in [1], in [2], in [3], in [4], in [5] and in [6] was inactive. For the same compound, the outcome in assay [7], in assay [8], in assay [9], in [10], in assay [11] and in [12] was inactive. For the same compound, the result in assay [13], in assay [14] and in assay [15] was inactive.

Take `N#Cc1ccc(Cl)cc1`: the compound was classed as inactive in assay [1], in assay [2], in assay [3], in assay [4], in assay [5] and in assay [6]. Moreover, the compound was classed as inactive in assay [11], in assay [16], in assay [17], in [18], in assay [14] and in assay [15].

In the case of `Cc1ccccc1OP(=O)(Oc1ccccc1)Oc1ccccc1`, the result in assay [1], in assay [2], in assay [3], in assay [5], in [6] and in assay [11] was inactive. The result in [12] was inactive. Also, the half-maximal activity concentration (AC50) (commonly the midpoint of the concentration-response curve, whichever way the signal moves) in [4] was 12.3 µM (active); in assay [7], 20 µM (active); in assay [8], 35.3 µM (active); in assay [9] it was 20 µM (active); in assay [10], 28.7 µM (active); in assay [13], 20 µM (active). In addition, the figures for the concentration at half-maximal activity (AC50) in assay [17] and in assay [18] were 3.74 µM (active) and 0.736 µM (active), respectively.

Take `O=C(O)c1cc(I)cc(I)c1I`: the result in assay [1], in [2], in assay [3], in assay [5], in assay [6] and in assay [16] was inactive. In addition, the call in assay [18] was inactive. Moreover, the AC50 is 100 µM (active) in [4], 17.3 µM (active) in [11] and 11.9 µM (active) in [17].

Turning to `COP(=S)(OC)Oc1cc(Cl)c(I)cc1Cl`, the AC50 in assay [1] was 29.1 µM (active); in assay [3] it was 55.6 µM (active); in [4] it was 8.28 µM (active); in assay [5], 30.7 µM (active); in assay [6], 52.6 µM (active); in assay [11] it was 38 µM (active). In addition, the AC50 in assay [17] was 28.3 µM (active); in [18] it was 21.8 µM (active). Further, the outcome in assay [2] and in [16] was inactive.

Turning to `N#Cc1ccncc1`, the call in assay [1], in [2], in assay [3], in assay [4], in [5] and in assay [6] was inactive. Moreover, the result in [11], in [16], in assay [19], in [18], in [14] and in assay [15] was inactive.

Turning to `c1ccc(-c2cccc(-c3ccccc3)c2)cc1`, the compound was classed as inactive in [1], in assay [2], in assay [3], in [5], in assay [6] and in assay [11]. The result in [12], in assay [17] and in assay [15] was inactive. The AC50 in assay [4] is 40.9 µM (active); in assay [7] it was 4.68 µM (active); in [8], 20 µM (active); in assay [9] it was 20 µM (active); in assay [10], 20 µM (active); in assay [13], 13.2 µM (active).

With `Oc1ccc(Cc2ccc(O)cc2)cc1`, the call in assay [1], in assay [2], in assay [3], in assay [5], in [6] and in assay [7] was inactive. Moreover, the outcome in [8], in [9], in [10], in [11], in assay [16] and in assay [12] was inactive. In addition, the outcome in assay [13] and in assay [18] was inactive. The concentration at half-maximal activity (AC50) in [4] was 100 µM (active); in assay [17], 15.8 µM (active).
